From PubChem BioAssay come the findings set out here.

Values without a mark were called inactive. The source made the active and inactive calls. Unless noted, no stated cut-off is given here; in the data, active means inhibition above about 28%; inactive means the rest.

A short description of assay [1]: StAR promoter reporter inhibitors, counter-screen for LRH-1 inverse agonist project, cell-based, luminescence, high throughput (AID 651611). The following applies: StAR promoter luciferase reporter counterscreen, at 3.6 µM, stronger effect = higher value. In general terms: A counterscreen serves to expose hits that act by an unwanted route or on another target.
The target in assay [2] is Nuclear receptor subfamily 5 group A member 2 (Homo sapiens) (UniProt O00482). As to the kind of experiment: LRH-1 (NR5A2) inverse agonists, retest, confirmation, cell-based, luminescence (AID 651613; in the data active means inhibition above about 42%;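 further: HEK293T cells co-transfected with LRH-1 and StAR promoter luciferase reporter; 0% = vehicle wells and 100% = parental cells lacking receptor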). Conditions: cell-based LRH-1 luciferase reporter, inverse agonism; at 3.6 µM; stronger effect = higher value. On the technique in general: Reporter assays use an easily measured gene product as a stand-in for the process of interest.
Sequence of Nuclear receptor subfamily 5 group A member 2 (Homo sapiens) (O00482 whole entry, looked up): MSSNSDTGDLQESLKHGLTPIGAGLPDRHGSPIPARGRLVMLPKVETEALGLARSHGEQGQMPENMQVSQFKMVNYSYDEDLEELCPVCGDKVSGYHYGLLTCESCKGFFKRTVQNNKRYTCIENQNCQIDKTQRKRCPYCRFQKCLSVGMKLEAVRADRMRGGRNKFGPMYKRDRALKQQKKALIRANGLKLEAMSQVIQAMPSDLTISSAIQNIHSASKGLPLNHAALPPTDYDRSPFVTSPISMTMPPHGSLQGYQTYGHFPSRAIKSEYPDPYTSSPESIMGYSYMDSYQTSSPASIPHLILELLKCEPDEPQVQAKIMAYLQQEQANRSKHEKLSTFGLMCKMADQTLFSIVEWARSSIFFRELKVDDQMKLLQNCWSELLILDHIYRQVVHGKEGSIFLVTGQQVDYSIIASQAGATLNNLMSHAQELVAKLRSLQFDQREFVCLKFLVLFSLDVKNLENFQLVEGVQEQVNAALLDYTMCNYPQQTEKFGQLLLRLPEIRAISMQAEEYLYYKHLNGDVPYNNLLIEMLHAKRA

For assay [3], the target named is Steroidogenic factor 1 (Homo sapiens) (UniProt Q13285). As to the kind of experiment: SF1 (NR5A1) inverse agonists, counter-screen for LRH-1 inverse agonist project, cell-based, luminescence, high throughput (AID 651614; in the data active means inhibition above about 44%;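 further: cells cotransfected with StAR promoter reporter and SF1 expression vector; 0% = vehicle on cells with receptor and 100% = vehicle on cells lacking receptor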). Conditions: cell-based SF1 luciferase reporter, at 3.6 µM, stronger effect = higher value.
Sequence of Steroidogenic factor 1 (Homo sapiens) (Q13285 whole entry, looked up, the tested form may be a part): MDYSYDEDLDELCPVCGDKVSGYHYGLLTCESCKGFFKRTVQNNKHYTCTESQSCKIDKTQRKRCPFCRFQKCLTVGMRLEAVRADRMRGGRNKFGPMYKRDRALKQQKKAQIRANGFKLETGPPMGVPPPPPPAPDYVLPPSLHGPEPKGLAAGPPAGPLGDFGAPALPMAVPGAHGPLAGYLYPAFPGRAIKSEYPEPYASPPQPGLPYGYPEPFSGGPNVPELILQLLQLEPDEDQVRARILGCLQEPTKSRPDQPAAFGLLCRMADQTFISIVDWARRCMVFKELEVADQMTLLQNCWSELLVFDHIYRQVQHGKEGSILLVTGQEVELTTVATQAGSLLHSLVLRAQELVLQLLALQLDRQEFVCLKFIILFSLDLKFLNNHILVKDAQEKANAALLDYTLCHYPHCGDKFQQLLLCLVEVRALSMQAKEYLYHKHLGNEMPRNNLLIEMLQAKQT
A short description of assay [4]: VP16 transactivation reporter inhibitors, counter-screen for LRH-1 inverse agonist project, cell-based, luminescence, high throughput (AID 651615; in the data active means inhibition above about 33%). Conditions: Gal4-VP16 luciferase reporter cells, at 3.6 µM, stronger effect = higher value.

A word on the inhibition: it is the relative decrease from the control value, in per cent. On to `COCc1cc(C)nc(SCC(=O)Nc2cc3c(cc2C#N)OCO3)c1C#N`, for which the inhibition in assay [1] was -4.84%; in assay [2], 45.3% (active); in assay [3], 47.2% (active); in assay [4], -12.4%.
For `CCNc1nc(-c2sc(NC(=O)C(C)(C)C)nc2C)c(-n2cc(-c3ccccc3)nn2)s1`, in that order: 60.9% (active), 27.6%, 41.4% and 35.7% (active).
Take `CC(=O)c1cccc(NC(=O)c2ccc([N+](=O)[O-])o2)c1`: the inhibition was 25% in assay [1], 61.7% (active) in assay [2], 61.9% (active) in assay [3] and -5.65% in assay [4].
Regarding `COc1cccc(C(NC(C)=O)c2ccc3cccnc3c2O)c1` (stereo not given), the inhibition in assay [1] was 74.9% (active); in assay [2], 89.8% (active); in assay [3] it was 76.5% (active); in assay [4], 76.3% (active).
For `COc1ccc(NC(=O)COc2cccc3c2CCN(C)C3=O)c(OC)c1`, in that order: 20.5%, 65.9% (active), 61.6% (active) and -23.8%.
For `COc1cc(C2CC(=O)c3c([nH]c(C(=O)OCCOC(C)C)c3C)C2)cc(OC)c1OC` (stereo not given), in that order: 24.2%, 40%, 56.8% (active) and 43.3% (active).
For `CN(C)c1cc[n+](Cc2c(Cl)cccc2Cl)cc1`, in that order: 7.95%, 73.2% (active), 68.2% (active) and 45.7% (active).
As to `Cc1ccccc1C(=O)NC1CCN(CC(=O)Nc2ccc(Br)cc2)CC1`, the inhibition was 5.55% in assay [1], 59.1% (active) in assay [2], 53.4% (active) in assay [3] and 15.4% in assay [4].
For `COc1ccc(CCNC(=O)CN2C(=O)NC3(CCCCC3C)C2=O)cc1` (stereo not given), in that order: 3.33%, 66.3% (active), 66.7% (active) and -17%.
On to `O=C(Nc1cc(-c2nc3ncccc3o2)ccc1Cl)c1ccc([N+](=O)[O-])o1`, for which the inhibition was 15.3% in assay [1], 52.2% (active) in assay [2], 53.2% (active) in assay [3] and -25.6% in assay [4].
`CC(=O)c1ccc(-c2c(C)cc3oc(=O)cc(-c4ccccc4)c3c2C)cc1`: the inhibition in assay [1] is -6.71%; in assay [2] it was 57% (active); in assay [3] it was 52.6% (active); in assay [4] it was -3.38%.
For `CN1CCN(c2ccc(S(=O)(=O)N3CCCCC3)cc2NC(=O)COc2ccc([N+](=O)[O-])cc2)CC1`, in that order: 2.36%, 59.6% (active), 53.1% (active) and 4.16%.
For `O=C(NNc1c(F)c(F)cc(F)c1F)C1CCN(S(=O)(=O)c2ccccc2F)CC1`, in that order: -3.09%, 8.61%, 22.4% and 4.32%.
As to `COc1ccc2c(/C=C/c3cc[n+](C)cc3)c[nH]c2c1`, the inhibition is 28.7% (active) in assay [1], 64.1% (active) in assay [2], 56.3% (active) in assay [3] and 50.9% (active) in assay [4].
Take `CCc1cc(=O)oc2c(C)c(OCC(=O)NCCCN3CCOCC3)ccc12`: the inhibition in assay [1] was 3.94%; in assay [2] it was 48.7% (active); in assay [3], 42.6%; in assay [4], 2.03%.
Turning to `O=C(Cn1nnc2ccccc2c1=O)Nc1ccc2c(c1)CCC2`, the inhibition is -34.8% in assay [1], 20.8% in assay [2], 25.6% in assay [3] and 0.93% in assay [4].
As for `COc1ccc(CCNC(=O)CSc2ccc(NC(C)=O)cc2)cc1OC`, the inhibition was 9.56% in assay [1], 53.8% (active) in assay [2], 53.4% (active) in assay [3] and -3.78% in assay [4].
Turning to `O=C(Nc1ccc(C(=O)N2CCOCC2)cc1)c1cccc([N+](=O)[O-])c1`, the inhibition was 1.39% in assay [1], 48.4% (active) in assay [2], 41.9% in assay [3] and -0.69% in assay [4].
For `COc1ccc(-c2oc(=O)c3cc(OC)c(OC)cc3c2C#CCCO)cc1`, the inhibition in assay [1] is 33.4% (active); in assay [2] it was 28.7%; in assay [3], 29.1%; in assay [4], -1.67%.
`CCn1c(=O)oc2cc(NC(=O)CCl)ccc21`: the inhibition is 44.4% (active) in assay [1], 64.4% (active) in assay [2], 65.9% (active) in assay [3] and -54.9% in assay [4].
Take `CCn1c(=S)sc2c(=O)n(CC(=O)Nc3ccc(OC)c(Cl)c3)c(C)nc21`: the inhibition was 6% in assay [1], 33.4% in assay [2], 24.9% in assay [3] and 4.75% in assay [4].
With `Cc1c(C(C)C)c(=O)n(-c2ccc(S(=O)(=O)NC3CCCCC3)cc2)n1C`, the inhibition in assay [1] is 23.7%; in assay [2], 60.6% (active); in assay [3] it was 62.1% (active); in assay [4] it was 47.9% (active).
For `CCCc1cc(=O)oc2cc(OCC(=O)NCc3ccccn3)ccc12`, in that order: 10.6%, 55.5% (active), 59.1% (active) and -9.39%.
On to `COc1cc(-c2nc(C(=O)NCC3CCCO3)cc3c2[nH]c2ccccc23)cc(OC)c1OC` (stereo not given), for which the inhibition in assay [1] was 62.5% (active); in assay [2], 49.6% (active); in assay [3], 39.1%; in assay [4] it was 2.55%.
As to `COc1ccccc1OCc1nnc(SCC(=O)Nc2ccc(N3CCOCC3)cc2)n1C`, the inhibition in assay [1] is -2.38%; in assay [2] it was 17.9%; in assay [3], 29.6%; in assay [4], -11.3%.
For `O=C(O)c1c[nH]c2c([N+](=O)[O-])cccc2c1=O`, the inhibition in assay [1] is 10.4%; in assay [2], 35.2%; in assay [3], 29.6%; in assay [4], 5.89%.
`CC(=O)Nc1ccc(NC(=O)CSc2ccc(-c3ccc(-n4ccnc4)cc3)nn2)cc1`: the inhibition was 9.71% in assay [1], 52% (active) in assay [2], 53% (active) in assay [3] and -5.42% in assay [4].
Consider `CC(=O)N1CCc2c(sc(NC(=O)c3ccc([N+](=O)[O-])o3)c2C#N)C1`, for which the inhibition in assay [1] is -28.6%; in assay [2], 36%; in assay [3], 43.8% (active); in assay [4] it was -119%.
With `Nc1nc(-c2ccccc2)[nH]c(=O)c1N=O`, the inhibition is 18.9% in assay [1], 54% (active) in assay [2], 49.4% (active) in assay [3] and -10.9% in assay [4].
For `CC(C)(Oc1ccc(Cl)cc1)C(=O)OCC(=O)NCCc1ccccc1`, in that order: 10.5%, 45.2% (active), 46.8% (active) and 4.06%.
On to `Cn1c(=O)c2c(nc(CN3CCOCC3)n2CC(=O)c2ccccc2)n(C)c1=O`, for which the inhibition is -4.41% in assay [1], -0.49% in assay [2], 1.97% in assay [3] and 5.48% in assay [4].
Regarding `CCC(C)(C)n1nnnc1CN1CCC(O)(c2cccc(C(F)(F)F)c2)CC1`, the inhibition is 8.87% in assay [1], 41.6% (active) in assay [2], 57.2% (active) in assay [3] and -2.12% in assay [4].
For `COc1ccc(NC(=O)CSc2n[nH]c(-c3ccccn3)n2)cc1`, in that order: 2.28%, 32.4%, 20.2% and 2.72%.
For `O=C(Nc1c(Cl)ccc2nsnc12)c1ccc([N+](=O)[O-])o1`, in that order: 17.1%, 65.1% (active), 64.9% (active) and -11.9%.
Regarding `COc1cc(C2c3cc4c(cc3OC(NNC(N)=S)C2C)OCO4)cc(OC)c1OC` (stereo not given), the inhibition is 49.2% (active) in assay [1], 35.4% in assay [2], 44.2% (active) in assay [3] and 14% in assay [4].
`N#CCCn1cc(/C=N/NC(N)=S)c(-c2ccc(-c3ccccc3)cc2)n1`: the inhibition in assay [1] was 28.7% (active); in assay [2] it was 52% (active); in assay [3], 48.6% (active); in assay [4], -9.84%.
Turning to `Cc1no[n+]([O-])c1COc1ccc(/C=C2\NC(=S)NC2=O)cc1`, the inhibition was -5.62% in assay [1], 48.3% (active) in assay [2], 45.9% (active) in assay [3] and -19.4% in assay [4].
For `C=CC(=O)Nc1ccc(Br)cc1`, in that order: 20.7%, 41%, 51.4% (active) and -1.85%.
For `c1ccc2c(c1)C1=NCCN1c1ccccc1-2`, in that order: 20%, 104% (active), 50.2% (active) and 87.8% (active).
For `CC1(C)CC(=O)C=C(c2ccc3c(c2)OCO3)C1`, in that order: -7.31%, 40.6%, 42.1% and 2.47%.
Take `COc1ccc(OCc2nnc3n2N=C(c2ccc(C)cc2)CS3)cc1`: the inhibition in assay [1] is -0.29%; in assay [2] it was 26.3%; in assay [3] it was 28.9%; in assay [4] it was -1.91%.
Turning to `Cc1cc(O)c(NC(=O)c2cc([N+](=O)[O-])ccc2Cl)cc1C`, the inhibition is 35% (active) in assay [1], 53.6% (active) in assay [2], 58.8% (active) in assay [3] and -8.66% in assay [4].
`Cc1nn(CC(=O)Nc2ccc3c(c2)OCCO3)c(C)c1[N+](=O)[O-]`: the inhibition in assay [1] is 11.2%; in assay [2] it was 62.3% (active); in assay [3], 51.6% (active); in assay [4] it was 10.4%.
As to `O=C(Cc1ccc(S(=O)(=O)N2CCCC2)s1)Nc1cccc([N+](=O)[O-])c1`, the inhibition in assay [1] is 7.13%; in assay [2] it was 51.3% (active); in assay [3], 46.5% (active); in assay [4], 1.81%.
For `COc1ccc(CCNC(=O)CSc2nc3[nH]c(=O)cc(O)c3s2)cc1`, in that order: 17.6%, 60.7% (active), 51.7% (active) and -3.78%.
